Assay [1] deals with L-lactate dehydrogenase (Plasmodium falciparum (isolate CDC / Honduras)) (UniProt Q27743). In words: PfLDH activity inhibition – cell lysate, 3D7 strain, counter-screen for P. falciparum growth inhibition project (AID 2304).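 Note: 0% = vehicle and 100% = reference inhibitor.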 To be noted: P. falciparum 3D7 crude extract, LDH APAD/NBT absorbance; at 2 µM; stronger effect = higher value.
The nature of assay [2]: inhibition of 3D7 malaria parasite growth – strain 3D7 (AID 2306).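 Note: 0% = DMSO wells and 100% = chloroquine plus artemisinin control wells.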 The following applies: P. falciparum 3D7 erythrocytic growth, LDH absorbance, 72 h; at 2 µM; stronger effect = higher value.

This passage reports inhibition and growth inhibition results from PubChem BioAssay.

Values without a mark were called inactive. The source made the active and inactive calls. The rule behind the calls is not given here.

L-lactate dehydrogenase (Plasmodium falciparum (isolate CDC / Honduras)), sequence (Q27743 whole entry, looked up): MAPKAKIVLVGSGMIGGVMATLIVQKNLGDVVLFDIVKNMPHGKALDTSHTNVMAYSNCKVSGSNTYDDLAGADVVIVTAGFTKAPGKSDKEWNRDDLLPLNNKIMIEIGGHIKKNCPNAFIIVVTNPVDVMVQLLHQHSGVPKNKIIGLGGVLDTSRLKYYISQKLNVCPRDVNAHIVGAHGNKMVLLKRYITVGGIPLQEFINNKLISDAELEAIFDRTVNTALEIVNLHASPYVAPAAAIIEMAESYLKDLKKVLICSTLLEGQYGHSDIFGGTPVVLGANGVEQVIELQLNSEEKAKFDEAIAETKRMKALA

As usually defined, the inhibition is the percentage by which the read-out fell short of the control. Turning to `COc1cc(Cc2cnc(N)nc2N)cc(OC)c1OC`, the inhibition in assay [1] was 3%. The growth inhibition in assay [2] is 88% (active).
